# From PubChem BioAssay
# Mtb hypoxia inh: PubChem AID 1159583; M. tuberculosis hypoxia-regulated fluorescent reporter, fluorescence; fluorescence inhibition, % (test concentration not listed); actives 0.1% (n = 300,000); in the data active = fluorescence inhibition mostly above about 23%, no sharp cut-off; inactive = mostly below about 17%
# GDH-TPI inh: GDH-TPI coupling enzyme inhibitors, primary screen, artefact control for M. tuberculosis FBA inhibitor project, biochemical, absorbance, full deck. AID 588335, 2011. actives 1.2% (n = 360,000). inhibition, % at 4.8 µM. GDH-TPI coupled enzyme counterscreen, NADH absorbance; in the data active = inhibition above about 30%;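 also: 0% = DMSO wells and 100% = wells lacking the enzyme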
# Mtb BioA inh: M. tuberculosis BioA enzyme inhibitors, primary screen, biochemical, plate reader, single point, HTS; purified M. tuberculosis BioA enzyme; AID 602481, 2012; 7,8-diaminopelargonic acid synthase BioA (Mycobacterium tuberculosis); inhibition, % at 9.99 µM; actives 0.096% (n = 360,000); in the data active = inhibition above about 40%
# FadD28 FP inh: inhibitors of FadD28 bisubstrate probe binding, primary screen, biochemical, fluorescence polarization, single point. inhibition, % at 12.5 µM. Mycobacterium tuberculosis FadD28 fatty-acid-AMP ligase. actives 0.22% (n = 360,000); in the data active = inhibition above about 8.5%, passing the limit was not always enough
# FBA Mtb inh: Mtb FBA enzyme inhibitors, primary screen, biochemical, fluorescence, strain H37Rv | purified M. tuberculosis FBA, fluorescence read-out | inhibition, % at 1 µM | actives 2.3% (n = 360,000) | AID 588726, 2011; in the data active = inhibition above about 27%;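 also: 0% = vehicle and 100% = reference inhibitor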
# Target sequence (P9WQA3 whole entry, looked up): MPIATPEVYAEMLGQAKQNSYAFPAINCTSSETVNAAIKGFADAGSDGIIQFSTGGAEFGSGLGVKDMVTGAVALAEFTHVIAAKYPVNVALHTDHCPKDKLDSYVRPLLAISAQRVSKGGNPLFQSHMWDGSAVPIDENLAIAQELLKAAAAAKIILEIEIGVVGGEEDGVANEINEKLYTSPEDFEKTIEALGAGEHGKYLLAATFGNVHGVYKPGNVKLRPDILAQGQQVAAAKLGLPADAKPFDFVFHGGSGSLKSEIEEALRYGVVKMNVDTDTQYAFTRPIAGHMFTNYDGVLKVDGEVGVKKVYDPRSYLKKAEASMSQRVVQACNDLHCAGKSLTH
# An asterisk follows results filed as active; i = inactive; . = not tested or not shown; + = active, no number. In the library only some 2.9% were active in any assay of this set; here they are far more common.
SMILES,Mtb hypoxia inh,GDH-TPI inh,Mtb BioA inh,FadD28 FP inh,FBA Mtb inh
N#C[C@@H]1[C@@H](c2ccc(-c3cncnc3)cc2)[C@H](CO)N1C(=O)CN1CCOCC1,.,.,-1.3,.,.
O=C(NCCO)c1ccc2c3n(nc2c1)-c1ccc(Cl)cc1CO3,9.1,8.4,3.2,-2.1,6.4
O=C(N/N=C/c1ccc2ncccc2c1)c1cc(-c2cccs2)nc2ccccc12,.,39.1*,-5.0,-1.1,14.0
CCN(CC)c1ccc(C=C2C(=O)N(C)C(=S)N(C)C2=O)o1,45.8*,3.3,-2.0,-1.3,-3.6
CCOC(=O)C(=CNc1ncccc1C)C(=O)OCC,-2.2,38.0*,0.2,-0.1,-0.6
Oc1[nH]c2ccccc2c1C=NCC1CCCO1 (stereo not drawn),13.5,35.1*,-0.1,-0.5,-1.6
O=C(Nc1ccc2nc(-c3ccc(Br)o3)[nH]c2c1)c1cccs1,.,32.5*,4.8,-7.2,0.8
C/C=C(/C)C(=O)OC1c2c(ccc3ccc(=O)oc23)OC(C)(C)C1OC(=O)/C(C)=C\C (stereo not drawn),.,15.7,0.4,-1.6,12.0
COc1ccc(C=NNC(=O)CC(=O)NCc2cccnc2)c(OC)c1,7.8,.,.,.,.
C[C@@H]1CN([C@@H](C)CO)S(=O)(=O)c2ccc(C#Cc3ccccc3F)cc2O[C@@H]1CN(C)C,.,.,0.9,.,.
COc1ccc(OC)c(C=NNC(=O)c2ccc(NS(=O)(=O)c3cccs3)cc2)c1,0.5,38.9*,-0.2,0.1,16.4
COc1cc(C=Nn2cnc3scc(-c4cccs4)c3c2=O)cc(OC)c1OC,-5.0,.,.,.,.
Cc1cc(C(=O)N/N=C/c2cccn2C)no1,.,31.0*,.,-1.3,-0.4
O=C(CCCN1C(=O)c2cccnc2C1=O)Nc1ccc(F)cc1Cl,11.3,11.7,-1.4,.,+
C[C@H](CO)N1C[C@H](C)[C@@H](CN(C)C)Oc2c(NC(=O)Nc3ccccc3)cccc2C1=O,.,.,-2.7,.,.
Cc1cc(C(=O)N/N=C/c2ccc[nH]2)n[nH]1,.,39.1*,.,-0.1,-3.7
CCOC(=O)Cc1cc(=O)n2[nH]c(-c3ccccc3)cc2n1,9.0,3.9,0.4,-2.9,22.2
Cc1cc(OCc2cn3cccnc3n2)ccc1Cl,-7.8,6.4,.,-1.5,8.3
COc1ccc(C=NNC(=O)NN=Cc2ccc(OC)c(OC)c2)cc1OC,13.8,47.8*,-1.8,-2.1,1.7
CCCCNC(=O)c1cc2c(=O)n3cccc(C)c3nc2n(CCN2CCOCC2)c1=N,.,14.3,.,0.5,136.7*
Cc1noc(C)c1NC(=O)N[C@@H]1CC[C@@H](CC(=O)N2CCCCC2)O[C@@H]1CO,.,.,-3.6,.,.
Cc1cccc(NC(=O)CN2C(=O)N/C(=C/c3cc(C)n(C(C)C)c3C)C2=O)c1,-3.0,20.7,-1.4,41.7*,-2.1
Cc1nc2nc(-c3ccc(Cl)cc3)cn2nc1C,.,-4.8,.,-2.3,141.6*
COc1ccc(C#Cc2c(-c3ccsc3)oc3ccc(N4CCOCC4)cc23)cc1,11.2,32.7*,-1.9,-0.8,26.8
c1ccc2sc(-c3ccncc3)nc2c1,-7.2,7.5,.,-2.3,2.2
SMILES,Mtb hypoxia inh,GDH-TPI inh,Mtb BioA inh,FadD28 FP inh,FBA Mtb inh
O=C(NN1C(=O)/C(=C/c2ccc(O)cc2)SC1=S)c1ccccc1O,11.0,8.1,-15.1,18.9*,-14.9
CC(=O)Oc1ccc2c(c1)Oc1cc(OC(C)=O)ccc1C21OC(=O)c2ccccc21,i,-4.6,.,40.7*,-5.7
O=c1oc2ccccc2c2c1ncn2-c1ccccc1,2.3,7.1,.,-0.7,1.9
NCCCCC(C(=O)NCCCCCCCCCCC(=O)N1CCNCC1)n1cc(CCCC(=O)O)nn1 (stereo not drawn),7.5,.,.,.,.
O=C1NC(=O)C(Nc2cccc3ccccc23)S1 (stereo not drawn),21.9,36.2*,0.3,-0.3,6.6
Cc1ccc2nc(-c3ccc(SCC(=O)O)nc3)[nH]c2c1,.,53.1*,-0.5,-6.9,+
Cn1c(C(=O)N[C@@H](Cc2ccccc2)C(=O)NCCC(=O)O)cc2cc(Cl)ccc21,4.0,13.9,-1.0,-0.1,2.8
CCc1csc(N2[C@H](CO)[C@@H](c3ccc(-c4ccc(F)cc4)cc3)[C@@H]2C#N)n1,.,.,-1.5,.,.
O=C(N/N=C/c1ccc([N+](=O)[O-])o1)c1cc2ccccc2o1,.,37.4*,.,-0.7,-3.3
O=C1CSC(=S)N1/N=C/c1cccnc1,.,57.2*,-1.3,-1.1,-4.3
NS(=O)(=O)c1ccc(CNC(=O)c2cc(-c3ccccc3)nc3ccccc23)cc1,10.5,15.2,0.2,-8.6,0.5
COc1cc(C=Nn2cnnc2)ccc1OCc1ccccc1,0.4,.,.,.,.
Cc1cc2nc(-c3ccc(NC(=O)C(C)C)cc3)oc2cc1C,.,10.2,.,1.0,138.2*
CCOC(=O)C1C2COc3ccc(Br)cc3C2N2C(=O)CN(Cc3ccc(Cl)cc3)C(=O)[C@@]12C (stereo partly drawn),6.0,.,.,.,.
Fc1ccc(C2=CC(c3ccc(Br)o3)n3ncnc3N2)cc1 (stereo not drawn),.,11.3,.,-1.4,42.8*
CN1[C@@H]2c3ccc(-c4ccc(F)cc4)c(=O)n3C[C@H]1[C@H](CO)[C@H]2C(=O)NC1CCCCC1,.,.,0.4,.,.
C(=Nc1cccc2c(N=Cc3ccco3)cccc12)c1ccco1,.,3.9,.,-1.7,61.6*
C[C@H]1CN([C@@H](C)CO)C(=O)Cc2cc(NC(=O)Cc3ccccc3)ccc2O[C@@H]1CN(C)C(=O)Nc1cccc2ccccc12,.,.,-1.3,.,.
Cc1nnc(N/N=C/c2ccc(O)c([N+](=O)[O-])c2)[nH]c1=O,.,47.4*,-1.4,-1.6,-2.9
Oc1cccc(Nc2nc(O)c(/C=C3\C=Nc4ccccc43)s2)c1,-11.7,41.2*,-0.1,-1.0,5.0
O=c1cc(CN2CCN(S(=O)(=O)c3ccc4c(c3)OCCO4)CC2)c2ccc(O)cc2o1,-2.0,20.3,-1.1,-6.8,198.5*
NC1=NC(=O)/C(=C\c2cccs2)S1,.,48.3*,-0.4,-2.9,-9.3
C[C@H](O)C#Cc1cnc2c(c1)C(=O)N([C@@H](C)CO)C[C@H](C)[C@H](CN(C)CC1CCOCC1)O2,.,.,-4.9,.,.
COCCNC(=O)C1(C)CCN(C(=O)c2ccc(F)c(C)c2)C1 (stereo not drawn),.,5.6,0.0,0.9,2.3
C[C@@H]1CN([C@@H](C)CO)C(=O)c2cc(C#C[C@@H](C)O)cnc2O[C@@H]1CN(C)C(=O)c1ccccc1F,.,.,0.5,.,.
C[C@@H]1CN([C@@H](C)CO)C(=O)c2cc(NS(=O)(=O)c3cn(C)cn3)ccc2O[C@@H](C)CCCCO[C@@H]1CN(C)C(=O)Cc1ccccc1,.,.,-1.0,.,.
COc1cccc(-c2ccc(C#N)c(SCC(=O)NCCc3ccccc3)n2)c1,3.8,4.1,-2.2,-0.6,3.5
